Screening data as filed in PubChem.
LmPK inhibitor: LmPK (Leishmania mexicana) enzyme inhibition. 0.37% of 290,000 active. Potency, µM (highest dose often 57.5 µM), without a hit: at the highest dose activity change, negative = inhibition, usual class: inhibitors. purified LmPK, Kinase-Glo ATP luminescence, 1 h. Q27686. AID 1721; further: potency means the concentration at half of the fitted maximal effect; on the % scale 0 is the no-effect control and ±100 the full control effect
Target sequence (Q27686 whole entry, looked up): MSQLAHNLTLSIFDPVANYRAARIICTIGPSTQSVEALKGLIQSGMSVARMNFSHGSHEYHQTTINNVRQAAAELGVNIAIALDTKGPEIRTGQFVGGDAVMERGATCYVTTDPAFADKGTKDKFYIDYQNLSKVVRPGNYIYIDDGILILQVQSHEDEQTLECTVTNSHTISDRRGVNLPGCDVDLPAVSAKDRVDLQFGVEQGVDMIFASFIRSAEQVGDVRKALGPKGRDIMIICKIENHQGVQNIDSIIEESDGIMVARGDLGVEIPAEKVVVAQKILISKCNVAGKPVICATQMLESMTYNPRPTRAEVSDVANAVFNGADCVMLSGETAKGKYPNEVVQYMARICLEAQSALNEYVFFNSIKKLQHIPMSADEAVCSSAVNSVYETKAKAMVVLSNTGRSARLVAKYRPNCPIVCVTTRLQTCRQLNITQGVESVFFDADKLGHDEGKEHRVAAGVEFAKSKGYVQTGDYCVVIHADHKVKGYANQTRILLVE
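In 50 mM imidazole pH 7.2 with 7 mM MgCl2, LmPK (0.1 nM) turned over PEP (0.5 mM) and ADP (0.1 mM) for 1 h at room temperature. Luciferase read-out of ATP.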
RE007 growth inh: less growth of the S. pombe RE007 Vpr strain | Potency, µM (doses to about 92.2 µM), for inactives: at the top dose activity change, negative = less growth, usual class: inhibitors | S. pombe RE007 Vpr strain, BacTiter-Glo ATP luminescence, 24 h | 0.21% of 360,000 active; active means well fitted falling curve with a large enough effect; inconclusive means small, poorly fitted or top-dose-only effect; inactive means no such curve, though single readings can be large or run the other way; further: potency means the concentration at half of the fitted maximal effect; on the % scale 0 is the no-effect control and ±100 the full control effect; nearly all actives have a fitted effect of over 50% in size
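Fission yeast strain RE007, carrying one chromosomally integrated HIV-1 vpr copy, was seeded at OD 0.01 in PMG+AL medium with 23 nL pinned compound. After 24 h at 30 °C and 99% humidity, viability was read by BacTiter-Glo luminescence.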
Giardia FBPA inh: inhibitors of Giardia lamblia fructose-1,6-bisphosphate aldolase; Potency, µM (highest dose often 59.6 µM), without a hit: top-dose activity, negative = inhibition, actives largely listed as inhibitors; 0.71% of 290,000 active; A8B2U2; AID 2451; purified Giardia FBPA; further: potency means the concentration at half of the fitted maximal effect; on the % scale 0 is the no-effect control and ±100 the full control effect; nearly all actives have a fitted effect of over 55% in size
Target sequence (A8B2U2 whole entry, looked up): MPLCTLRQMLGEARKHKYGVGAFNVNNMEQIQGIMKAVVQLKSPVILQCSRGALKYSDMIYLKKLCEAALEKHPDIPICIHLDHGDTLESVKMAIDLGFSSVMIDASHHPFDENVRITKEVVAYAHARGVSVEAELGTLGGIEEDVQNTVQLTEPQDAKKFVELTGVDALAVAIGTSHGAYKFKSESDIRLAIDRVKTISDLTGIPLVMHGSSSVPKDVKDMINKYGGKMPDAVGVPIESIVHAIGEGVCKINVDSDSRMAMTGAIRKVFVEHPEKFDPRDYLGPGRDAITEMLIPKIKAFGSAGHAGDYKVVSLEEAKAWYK
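Giardia FBPA (40 nM reagent) was preincubated 10 min at RT with compound (up to 57.5 uM final), then substrate plus GAPDH/TPI/NAD/arsenate coupling system with diaphorase/resazurin was added; resorufin fluorescence (525/598 nm) was read after 20 min.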
TbPYK inhibitor: blocks Trypanosoma brucei pyruvate kinase; 0.12% of 410,000 active; TbPYK enzyme, Kinase-Glo Plus ATP luminescence, 45 min; Potency, µM (top dose mostly 76.8 µM), for inactives: top-dose activity, negative = inhibition, usual class: inhibitors; Q57TT1; further: potency means the concentration at half of the fitted maximal effect; on the % scale 0 is the no-effect control and ±100 the full control effect; nearly all actives have a fitted effect of over 50% in size
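Readout: single end-point luminescence (Kinase-Glo Plus, 10 min). Reaction conditions were TbPYK/substrate plus 130 uM ADP, 45 min at RT, pH 7.2 TEA buffer. No-enzyme wells served as controls, and data were normalized before concentration-response fitting.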
Shiga toxin inh: Shiga toxin inhibition | 9.2% of 290,000 active | Vero cells, Shiga toxin protein synthesis inhibition reporter | inhibition, % at 38.7 µM; in the data active means inhibition mostly above about 28%, no sharp cut-off; inactive means mostly below about 43%; further: 0% is about no effect
Cycloheximide cs: counter-screen for Shiga toxin inhibitors: cycloheximide protein synthesis inhibition | cell reporter, cycloheximide protein synthesis inhibition counterscreen | max response, % | 12% of 300,000 active | AID 2314; in the data active means max response mostly above about 13%, no sharp cut-off; inactive means mostly below about 14%; further: read at 38.3 µM for the half of the compounds with a filed dose; 0% is about no effect
The depositor's hits bear a star; ? = inconclusive; · = not tested or not shown; + = active, no number; ! = repeats disagree; [ ] = another dose, or the depositor's remark. This is one part of a sample in which hits are shown more often than they occur. Unless noted, the call rests on the fitted dose curve; in most records, active means well fitted curve in the direction sought with a large enough effect; inconclusive means small, poorly fitted or top-dose-only effect, or another doubt; inactive means no such curve, though single readings can be large; an effect the other way counts as inactive or inconclusive.

SMILES	LmPK inhibitor	RE007 growth inh	Giardia FBPA inh	TbPYK inhibitor	Shiga toxin inh	Cycloheximide cs
CCN(C(=O)c1ccco1)c1nnc(-c2cccnc2)s1	-5.1%	-8.1%	2.9%	-4.0%	74.7*	33.7*
CCOc1ccccc1NC(=O)CSc1ncnc2c1oc1ccccc12	5.5%	2.7%	9.8%	2.7%	-11.7	22.8*
Cc1cc(=O)[nH]c(SCc2cccc3ccccc23)n1	5.9%	-0.4%	-15.7%	-2.3%	-7.3	0.9
C/C(=N\NC(=S)NCc1ccccc1)c1ccc(Br)cc1	0.0%	-18.9%	0.3%	3.1%	25.2	1.7
C/C(CC(=O)Nc1ccc(F)cc1)=N\NC(=O)COc1ccccc1	0.2%	-15.3%	-2.8%	0.7%	11.3	-1.5
COc1ccccc1NC(=O)NC(N)=O	1.1%	-8.0%	-1.9%	1.0%	-2.0	3.2
COc1cccc2cc(-c3nc4ccccc4[nH]3)c(=O)oc12	-2.3%	-13.8%	-11.9%	-0.3%	·	32.0*
Cc1cccc(CSc2nnc(-c3ccco3)o2)c1	-0.3%	?	-7.1%	-16.9%	88.8*	31.8*
COc1ccc(C2/C=C\CN(Cc3ccccc3)C(C)C(=O)N2Cc2ccc(F)cc2)cc1 (stereo not drawn)	·	·	-4.0%	·	61.9*	36.2*
COCCN1CCN(C(=O)c2cc(COc3ccc(F)cc3F)on2)CC1	-1.8%	?	-6.4%	-7.1%	9.8	1.5
COc1ccc2c(c1)S(=O)(=O)c1ccccc1N2	-0.7%	6.4%	-4.9%	-0.7%	-3.8	-2.1
CCOC(=O)Cc1csc(NC(=O)c2sc3nc4c(C)cc(C)cc4cc3c2N)n1	-0.4%	-6.2%	-16.4%	2.0%	11.9	19.6*
CCc1ccc(CN2CCCC(C(=O)Nc3ccc(-c4cscn4)cc3)C2)o1 (stereo not drawn)	8.7%	-10.3%	·	9.9%	-2.7	8.9
COc1ccc(N2Cc3ccccc3C2=NC(=O)c2ccc(C)cc2)cc1OC	2.7%	-7.7%	?	-11.0%	10.2	15.4
Cc1ccc(C(=O)CCc2ccc(N)cc2)cc1	2.3%	8.5%	-7.4%	4.2%	96.0*	30.7*
CCn1ncc(-c2cc(C(=O)O)no2)c1C	0.6%	-2.5%	3.2%	-2.2%	-24.8	-4.2
COc1ccc(-c2cc(C(=O)N3CCCc4ccccc43)no2)cc1	0.2%	-7.6%	7.0%	2.0%	93.5*	43.8*
Nc1nc(N2CCN(c3ccccn3)CC2)nc2ccccc12	-6.6%	·	-6.7%	1.6%	89.4*	42.8*
O=C(c1ccco1)N1CCN(c2ccc(F)cc2)CC1	-6.3%	-6.6%	2.2%	-6.5%	100.2*	26.0
CC(C)CN1CCC1(C)C(=O)Nc1cc(-c2ccccc2)nn1C (stereo not drawn)	·	-23.7%[18.4 µM]	·	-5.4%	·	·
COc1ccc(NC(=S)c2ccc(N(C)C)cc2)cc1	3.0%	-0.6%	0.7%	-14.3%	57.7*	54.1*
O=C(c1ccc(F)cc1)c1ccc(N2CCCCC2)cc1	3.4%	-2.0%	-0.2%	-2.4%	97.0*	60.8*
CCOCCCNC(=O)C1CCN(Cc2ccc(OCc3ccccc3)c(OC)c2)CC1	1.6%	6.8%	?	12.0%	95.2	17.9*
Cc1ccc(N=Cc2c(O)c3ccccc3n(C)c2=O)cc1	-11.9%	-9.9%	-5.7%	-4.3%	58.9	13.7*
COc1ccc2c(=O)c(-c3ccc(OC)c(OC)c3)coc2c1	0.6%	14.2%	3.1%	6.5%	54.4*	24.5*
SMILES	LmPK inhibitor	RE007 growth inh	Giardia FBPA inh	TbPYK inhibitor	Shiga toxin inh	Cycloheximide cs
O=C(CCNC(=O)c1ccc(Br)cc1)Nc1nc2ccccc2[nH]1	·	-0.7%	·	1.3%	·	·
COc1ccc(C2=Nc3ccccc3N(C(=O)c3ccc(C(F)(F)F)cc3)C2C(=O)Nc2ccc3c(c2)OCCO3)cc1 (stereo not drawn)	·	-6.1%	·	·	·	·
COc1ccc(S(=O)(=O)Nc2ccccc2N2CCOCC2)cc1OC	·	-12.0%	·	1.6%	·	·
COc1ccccc1N1CCN(C(=O)c2ccc3c(c2)NC(=O)C(CSCc2ccccc2C)N3)CC1 (stereo not drawn)	14.9%	·	-24.5%	·	-7.3	15.1
O=C(OCc1cc(=O)n2c(n1)sc1ccccc12)c1ccc(O)cc1	3.1%	11.0%	6.6%	-2.1%	26.8	35.8*
CC(=O)Nc1ccc(N/C=C2/CCCC2=O)cc1	1.6%	-29.8%	-12.2%	1.8%	48.8*	10.5*
Cc1cccc(NC(=O)CSc2nccn2C)c1	·	1.7%	·	-0.3%	·	·
CCOC(=O)C1CCN(C(=O)/C=C/c2ccccc2)CC1	7.1%	28.8%	5.2%	2.0%	72.6*	33.0
COc1cccc(C(=O)N2CC(=O)Nc3ccc(C)cc3C2c2ccc(F)cc2)c1OC (stereo not drawn)	·	·	·	6.8%	·	·
O=C(CSc1nccn1Cc1ccccc1)NC1CCCC1	-13.2%	?	·	-0.8%	17.7	25.2*
Cc1cc(NC(=O)c2ccc3nc(C)sc3c2)no1	3.5%	14.5%	1.3%	0.9%	195.4*	43.1*
COc1ccccc1CNC(=O)c1cccn1-c1nnc(N2CCCCC2)s1	·	·	·	-18.1%[15.4 µM]	·	·
COc1ccc(S(=O)(=O)N(Cc2nc(-c3cccc(C)c3)no2)C2CCCCC2)cc1	·	·	·	0.0%	·	·
COCCNc1oc(COc2cccc(C)c2)nc1C#N	-1.5%	19.9%	0.8%	0.0%	+	19.2*
O=C(CSc1nnc2ccccn12)NNC(=O)c1ccc(Br)cc1	6.8%	-19.9%	2.1%	-3.1%	16.4	-3.1
O=C(NN/C(=N/S(=O)(=O)c1ccc(Cl)cc1)c1ccccc1)c1cccc(Cl)c1	-4.3%	?	-10.0%	0.0%	81.4*	30.9*
COC(=O)COc1ccc(NC(=O)c2ccco2)cc1	-13.6%	-17.1%	-1.1%	0.2%	22.1	15.9*
O=C(CN1C(=O)NC2(CCc3ccccc32)C1=O)c1ccc2c(c1)OCCO2 (stereo not drawn)	3.0%	1.7%	6.8%	-10.0%	69.9*	22.6
O=C(NCc1ccccc1Cl)C1CCCN(c2nc3ccsc3c(=O)s2)C1 (stereo not drawn)	7.4%	·	1.3%	·	-10.0	-0.9
O=C1c2sc3nc4ccccc4n3c2C(=O)N1c1ccccc1Cl	-11.7%	2.2%	-15.9%	?	116.3*	20.5*
Cc1cc(=O)[nH]c(SCc2nc3ccccc3s2)n1	0.7%	16.9%	11.4%	0.4%	14.5	16.2*
COc1ccc(-c2noc(CNC(=O)c3ccc4c(c3)OCO4)n2)cc1	-0.6%	-13.5%	18.5%	9.5%	-11.0	-2.8
O=C(C1CCC1)N1CCc2cc(S(=O)(=O)NCCc3ccccc3)ccc21	·	·	·	2.3%	·	·
COc1ccc(C(=O)NNC(=O)CCn2nnc(-c3ccc(C)cc3)n2)cc1OC	-2.0%	26.2%	6.3%	-3.9%	1.7	-1.6
Fc1ccc(/C=N/Nc2ncnc3nc[nH]c23)cc1F	-26.9%	1.0%	-0.5%	1.8%	98.5*	72.9*
